M1 ag – agonists of human M1 muscarinic receptor; CHO-K1 hM1, Fluo-8 calcium fluorescence, agonist mode; 0% DMSO, 100% acetylcholine EC100; activation, % at 3 µM; hit rate 0.33% among 360,000;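 active = activation above the run's mean compound activation plus 3 SD, cut at about 16% in these data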;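 note: peak over basal fluorescence ratio within a 140 s kinetic read after compound addition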
Myeloid diff 2 – promotes myeloid progenitor differentiation | ER-HoxA9 myeloid progenitors, lysozyme-GFP differentiation, flow cytometry | calls only at 10 µM | hit rate 1% among 360,000 | AID 624256;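 active = normalized GFP-positive differentiation at or above the plate's own cutoff, the solvent-only control mean plus 3 SD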;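 note: cells exposed to compound for four days before flow analysis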
ATG4B inh – blocks human ATG4B protease cleavage of LC3 substrate | ATG4B cleavage of LC3-PLA2, NBD-HPC fluorescence, 1 h | inhibition, % at 8.33 µM | hit rate 0.51% among 340,000 | AID 504462; in the data active = inhibition above about 40%
Target sequence (Q9Y4P1 whole entry, looked up): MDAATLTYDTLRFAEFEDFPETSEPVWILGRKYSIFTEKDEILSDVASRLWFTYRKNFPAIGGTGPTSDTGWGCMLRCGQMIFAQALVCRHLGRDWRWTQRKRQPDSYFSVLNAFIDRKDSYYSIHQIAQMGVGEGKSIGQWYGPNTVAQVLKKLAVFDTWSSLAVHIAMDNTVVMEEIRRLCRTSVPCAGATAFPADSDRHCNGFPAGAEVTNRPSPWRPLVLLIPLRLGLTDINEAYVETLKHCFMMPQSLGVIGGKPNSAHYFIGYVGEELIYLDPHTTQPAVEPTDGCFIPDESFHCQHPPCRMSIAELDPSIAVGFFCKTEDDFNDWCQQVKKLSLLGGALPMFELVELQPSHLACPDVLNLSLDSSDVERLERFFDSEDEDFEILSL
CHRM1 antagonist – antagonists of human M1 muscarinic receptor; P11229; AID 588852; inhibition, % at 3 µM; hit rate 1.3% among 360,000; CHO-K1 hM1, Fluo-8 calcium fluorescence, ACh EC80 antagonist;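 active = percent inhibition above its own plate's cutoff, namely the mean of that plate's compound wells plus 3 SD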;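 note: peak over basal fluorescence ratio during 140 s after agonist addition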
SKN-1 block – C. elegans SKN-1 inhibition; AID 624304; inhibition, % at 21.8 µM; hit rate 0.49% among 360,000; C. elegans VP596 Pgst-4::GFP/RFP ratio, acrylamide-induced, 24 h;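 active = interference check ratio from 0.5 to 1.5 plus GFP to RFP signal ratio inhibition reaching or exceeding a fixed threshold, cut at about 30% in these data, passing the limit was not always enough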
M1 PAM – human CHRM1 positive allosteric modulation. hit rate 0.088% among 360,000. CHO-K1 hM1, Fluo-8 calcium fluorescence, ACh EC20; 0% = ACh EC20, 100% = maximal ACh. activation, % at 3 µM. P11229; in the data active = activation above about 19%, passing the limit was not always enough
ATG4B confirm – ATG4B (human) inhibition, single-dose confirmed. shares compounds with ATG4B inh. ATG4B protease fluorescent substrate cleavage assay. inhibition, % at 8.33 µM. hit rate 92% among 320; in the data active = inhibition above about 39%
PLA2 ctr – inhibits human PLA2, flagging false ATG4B inhibitors; hit rate 66% among 1,600; inhibition, % at 8.33 µM; purified PLA2, NBD-C6-HPC fluorescence, 45 min; shares compounds with ATG4B inh; AID 588402; in the data active = inhibition above about 50%
Target sequence (P04054 whole entry, looked up): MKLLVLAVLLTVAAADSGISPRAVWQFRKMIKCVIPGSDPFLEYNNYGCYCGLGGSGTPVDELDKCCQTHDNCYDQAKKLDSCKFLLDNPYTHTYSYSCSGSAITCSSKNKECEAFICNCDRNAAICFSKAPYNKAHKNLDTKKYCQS
Of the large screens only hits and unclear results are named; the others gave an inactive call (follow-up assays come after a bar, where shown). An excerpt weighted towards active compounds, which were near 3.5% of everything screened.

CCOC(=O)C1CCCN(C(=O)Cc2ccc(C)cc2)C1 (centres undefined)	none
O=[N+]([O-])c1ccc(NN=Cc2cccc(O)c2)nc1	none
CCNC(=O)c1ccc(CSc2nc3ccccc3s2)cc1	none
O=C1[C@H](Cc2ccccc2)NCC=CC[C@H](c2ccc(Cl)cc2)N1Cc1ccccc1	ATG4B inh 57 | PLA2 ctr 70
COc1cccc(/C=N/NC(=O)c2[nH]c(C)c(C(=O)N/N=C/c3cccc(OC)c3O)c2C)c1O	ATG4B inh 62.2 | ATG4B confirm inactive | PLA2 ctr inactive
O=C(O)CCn1cc(/C=C\C(=O)c2ccc(Cl)cc2)c(-c2cccc(Br)c2)n1	ATG4B inh 46 | ATG4B confirm 69 | PLA2 ctr inactive
CCNC(=S)Nc1ccc(Cl)cc1	none
COc1ccc(NC(=O)CNc2cccc(S(=O)(=O)N3CCCCCC3)c2)c([N+](=O)[O-])c1	none
Cc1ccc(-c2cc(=O)c3cc(C)ccc3[nH]2)cc1	ATG4B inh 72 | PLA2 ctr inactive
CCOC(=O)c1cn(Cc2c(C)c(C)c(C)c(C)c2C)nn1	ATG4B inh 61.0 | PLA2 ctr 58.8
COC(=O)c1cccc(NC(=S)NCc2ccc(F)cc2)c1	ATG4B inh 41.8 | PLA2 ctr 50.5
CCOC(=O)c1c(NC(=O)C[n+]2ccc(Cc3ccccc3)cc2)sc(C)c1C	none
CC(CO)Nc1nc(SCc2ccccc2)nc2sc3c(c12)CCC3 (centres undefined)	ATG4B inh 83 | PLA2 ctr 91
COc1ccc(-n2ncc3c(=O)n(CC(=O)NC(C)C)cnc32)cc1	none
CC1CCN(S(=O)(=O)c2cccc(C(=O)Nc3nncs3)c2)CC1	none
O=C1NC(=S)S/C1=C\c1cc2ccccc2nc1N1CCCCC1	ATG4B inh 65 | PLA2 ctr 79
COc1ccc2nc(N3CCCCC3)c(/C=C3\SC(=S)NC3=O)cc2c1	ATG4B inh 77 | ATG4B confirm inactive | PLA2 ctr inactive
O=C(O)CSc1nc2sc3c(c2c(=O)n1-c1ccccc1)CCC3	none
Cc1cccc(Cc2cnc(NC(=O)c3ccc(C)o3)s2)c1	ATG4B inh 47 | PLA2 ctr 63
Cc1cc(C)c(S(=O)(=O)N2CCN(C(=O)N3CCOCC3)CC2)c(C)c1	none
CCN(CC(=O)NCc1ccc(Cl)cc1)C(=O)CCC(=O)c1ccc(C)cc1	none
CCSC1=N/C(=C\c2ccc3c(c2)OCO3)C(=O)S1	none
CC(=O)c1c(C)n(-c2ccccc2)c2ccc(OCC(N)=O)cc12	ATG4B inh 47 | PLA2 ctr 52
O=C(O)C1Nc2c(Cl)cc(Cl)cc2C2C=CCC12 (centres undefined)	ATG4B inh 65 | ATG4B confirm inactive | PLA2 ctr inactive
O=C(CCc1nc(-c2cccs2)no1)NCc1ccc(F)cc1Cl	ATG4B inh 43 | PLA2 ctr 54
O=C(O)/C=C/c1ccccc1Oc1ccc(Cl)cc1Cl	ATG4B inh 41 | ATG4B confirm 68 | PLA2 ctr inactive
CCCCOc1ccc(C(=O)NCC(=O)NCC(c2ccc(F)cc2)N2CCOCC2)cc1 (centres undefined)	none
CCC1=NN(C(=O)c2cccc(Br)c2)C(O)(c2ccc(Br)cc2)C1 (centres undefined)	ATG4B inh 43 | ATG4B confirm 58 | PLA2 ctr inactive
Cc1cn([C@H]2C[C@H](O)[C@@H](/C=C/C(=O)NCCc3ccc(S(N)(=O)=O)cc3)O2)c(=O)[nH]c1=O	none (no result: ATG4B inh)
CC(C)(C)n1nc2c(c1NC(=O)COc1ccc(F)cc1)CS(=O)(=O)C2	none
O=C(c1cccs1)N(Cc1ccco1)c1nc(-c2ccc(F)cc2)cs1	ATG4B inh 42.0 (no result: Myeloid diff 2) | PLA2 ctr 56.3
CCOC(=O)c1ccc(NC(=O)NCc2ccccc2)cc1	ATG4B inh 49 | PLA2 ctr 56
Cc1ccc(-c2nnc(Nc3ccc(CC(N)=O)cc3)c3ccccc23)cc1S(=O)(=O)NCC1CCCO1 (centres undefined)	ATG4B inh 90.4 | PLA2 ctr 88.9
CC(C)(O)c1ccccc1CC[C@@H](SCC1(CC(=O)O)CC1)c1cccc(/C=C/c2ccc3ccc(Cl)cc3n2)c1	ATG4B inh 91.7 (no result: M1 ag, CHRM1 antagonist, M1 PAM) | PLA2 ctr 91.7
Cc1oc(-c2ccccc2F)nc1CS(=O)(=O)CC(=O)NCc1ccccc1Cl	ATG4B inh 48.8 | PLA2 ctr 67.1
CCC1CCc2sc(C(=O)NCC(c3ccc(OC)cc3)N3CCOCC3)cc2C1 (centres undefined)	none
CCOc1cc(/C=N/NC(N)=O)ccc1OCC(=O)Nc1ccc(C)c(C)c1	none
COC(=O)c1ccc(-c2nc(-c3cccs3)no2)cc1	none
COc1cccc(C2CC(c3cccs3)=NN2S(C)(=O)=O)c1 (centres undefined)	none
COc1ccccc1/C=C/C(=O)Nc1cccc(S(=O)(=O)NC2=NCCCCC2)c1	none
COc1ccc(C(=O)C2CCCN(Cc3cc(C)c(O)c(C)c3)C2)c(OC)c1 (centres undefined)	none
O=C(O)C1Nc2ccc(Br)cc2C2C=CCC12 (centres undefined)	ATG4B inh 64 | ATG4B confirm inactive | PLA2 ctr inactive
C(=N\Nc1nc(-c2cccnc2)nc2ccccc12)/c1ccccc1	none
Oc1c(Br)cc(Br)c(/C=N/n2c(-c3ccccc3)n[nH]c2=S)c1Br	ATG4B inh 44 | ATG4B confirm 52 | PLA2 ctr inactive
Cc1sc2nc(C(C)C)nc(SCC(=O)NCc3ccco3)c2c1C	ATG4B inh 41.7 | ATG4B confirm 50.2 | PLA2 ctr inactive
COc1cc2c(cc1OCc1ccccc1)/C(=C/C(=O)OCc1ccccc1)OC2	none (no result: M1 ag, ATG4B inh, CHRM1 antagonist, M1 PAM)
O=C(COC(=O)/C=C/c1ccc(F)cc1)NC(=O)NCc1ccccc1	none (no result: ATG4B inh)
CCC(C)c1ccccc1N1CC(C(=O)N2CCN(C(=O)c3ccco3)CC2)CC1=O (centres undefined)	none
Cc1ccc(N/N=C(\C#N)C(N)=S)c(C)c1	none
Cc1ccccc1CSc1nnc(NC(=O)C2COc3ccccc3O2)s1 (centres undefined)	ATG4B inh 49 | PLA2 ctr 61
